Assay outcomes deposited in PubChem BioAssay by National Center for Advancing Translational Sciences (NCATS).
An excerpt weighted towards active compounds, which were near 4% of everything screened.
D1 antagonist: antagonists of human D1 dopamine receptor; HEK293 TREx D1 cells, calcium flux, dopamine EC80; active compounds read low; activity change, negative = inhibition, % at 10 µM; actives 3.2% (n = 360,000); in the data active = activity change below about -30%; note: % is set by controls: 0 for no effect and ±100 for the full control effect
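Antagonism measured as reduced calcium response to an EC80 dopamine addition following 180 s compound pre-read; cells were inducible HEK293 Trex D1 plated overnight at 30 C, read kinetically at 1 cycle/sec.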
D1 potentiator: human D1 dopamine receptor positive modulation | P21728 | HEK293 TREx D1 cells, calcium flux, dopamine EC20 potentiation | potentiation, % at 10 µM | actives 0.036% (n = 360,000) | AID 504651; in the data active = potentiation above about 30%; note: 0% is about no effect
Glioma ERSR ind: induces the endoplasmic reticulum stress response in human glioma cells; actives 0.02% (n = 420,000); AID 602332; U87-MG GRP78 promoter luciferase reporter, 16 h; Potency, µM, inactives show at the top dose activation, hits mostly activators; active = well fitted activation curve with a large enough effect; note: potency is the fitted concentration of half-maximal effect; series mostly up to about 76 µM; % of control where 0% means no effect; nearly all actives have a fitted effect of over 35% in size
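Stably transfected U87-MG human glioma cells carrying a GRP78-based luminescent sensor were seeded at 1000 cells/well, pin-dosed with compounds and incubated 16 h. Luciferase reagent was then added, and end-point luminescence was read after 10 min at room temperature.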
D1 agonist: activates the human D1 dopamine receptor. HEK293 T-REx D1 cells, calcium flux, agonist mode. activation, % at 2 µM. actives 1% (n = 360,000). P21728; note: 0% is about no effect
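Agonism was scored from calcium flux recorded over 180 s (1 read/s) after pintool compound addition, following a 10-cycle baseline. Cells were inducible force-coupled HEK293 TREx D1, plated overnight at 30 C and loaded with no-wash calcium dye.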
TRHR ag: agonists of human TRH receptor. P34981. TRHR cells, calcium flux fluo-8, FDSS agonist mode. activation, % at 2 µM. actives 0.18% (n = 360,000). AID 493084; note: 0% is about no effect
Target sequence (P34981 whole entry, looked up): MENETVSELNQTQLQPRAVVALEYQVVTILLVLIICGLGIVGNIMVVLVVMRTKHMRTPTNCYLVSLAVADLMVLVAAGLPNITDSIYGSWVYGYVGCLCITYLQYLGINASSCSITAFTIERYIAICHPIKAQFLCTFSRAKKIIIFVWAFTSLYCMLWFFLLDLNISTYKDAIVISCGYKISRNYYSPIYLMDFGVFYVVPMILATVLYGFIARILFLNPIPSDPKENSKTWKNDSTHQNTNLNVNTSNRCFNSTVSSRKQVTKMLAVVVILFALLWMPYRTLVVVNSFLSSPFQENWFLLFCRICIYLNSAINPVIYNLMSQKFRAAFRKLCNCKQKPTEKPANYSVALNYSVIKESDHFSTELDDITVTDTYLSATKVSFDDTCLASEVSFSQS
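Fluo-8-loaded TRHR cells; 10 s baseline, compound added, kinetic Ca2+ fluorescence read 1/s, agonist mode.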
TRHR enhancer: allosterically enhances the human TRH receptor. P34981. TRHR cells, fluo-8 calcium fluorescence, EC20 TRH enhancement. enhancement, % at 2 µM. actives 0.66% (n = 360,000). AID 493056; in the data active = enhancement above about 30%; note: 0% is about no effect
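Enhancer read-out: after compound pinning and an initial kinetic agonist-mode read, an EC20 of TRH (10 nM final) was injected and fluo-8 calcium signal (Ex 480/Em 530) followed at 1 s/cycle for 100 cycles in TRHR-expressing cells.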
An asterisk follows results filed as active; · = not tested or not shown. Cut-off read from the data, not from the text of the source, unless noted: active = activation above about 30%; inactive = the rest.

SMILES	D1 antagonist	D1 potentiator	Glioma ERSR ind	D1 agonist	TRHR ag	TRHR enhancer
Cc1ccc(N2CCN(Cc3nnc(-c4ccccc4F)o3)CC2)c(C)c1	-50.1*	-3.5	-3.6%	11.2	-0.1	-3.8
O=C(NCc1ccccc1)c1nc(S(=O)(=O)Cc2ccccc2)ncc1Cl	-41.1*	-6.0	-14.9%	0.5	-0.5	-10.1
C=CCC1=C/C(=C\c2c(N)n3nc(CC(=O)N4CCCC4)sc3nc2=O)C=C(OC)C1=O	3.0	3.5	-11.3%	109.1*	186.7*	7.0
CC(OC(=O)c1c2c(nc3ccccc13)/C(=C\c1ccc3c(c1)OCO3)CCC2)C(=O)Nc1ccc(S(N)(=O)=O)cc1 (configuration not stated)	-5.2	1.8	-0.4%	17.4	96.4*	0.7
C=CCNC(=O)c1ccccc1NC(=O)c1cccc2ccccc12	-1.3	-1.1	-3.1%	-2.4	0.8	-3.7
CCCc1nc2sc3ccccc3c(=O)c2c(=O)n1Cc1ccc(OC)cc1	-20.3	1.4	-2.1%	7.6	0.2	-2.0
CC(=O)NC1C(=O)N=C(SCC(=O)NCc2ccccc2)NC1=O (configuration not stated)	32.1	-1.2	-1.5%	1.0	-1.5	-0.5
CCn1c(=O)c(C(=O)NNC(=O)c2ccccc2F)c(O)c2ccccc21	-41.8*	-1.4	7.6%	83.5*	42.9*	-8.1
CCOc1ccc(C(=O)NCCc2cnc[nH]2)cc1	1.1	7.4	-3.6%	0.9	0.0	4.3
Cn1c(=O)c2c(-c3ccccc3)n3c(c2n(C)c1=O)C(c1ccco1)Nc1ccccc1-3 (configuration not stated)	-31.1*	2.4	-0.1%	0.8	-0.3	2.7
O=C(Nc1cccc([N+](=O)[O-])c1)Nc1cccs1	-35.4*	-11.5	-1.2%	23.5	0.7	1.3
COc1ccc(S(=O)(=O)N2CCC(c3nc4ccccc4[nH]3)CC2)cc1	-16.2	-2.1	-3.5%	-0.5	-0.4	39.3*
COc1cccc(NC(=O)Cn2nnc(C(=O)Nc3ccccc3)c2N)c1	5.8	-6.0	-0.4%	1.9	-0.1	-4.6
CCN(CC(=O)Nc1ccc(NC(C)=O)cc1)C(=O)C1CCC1	-5.9	-12.6	-2.7%	0.3	0.5	23.3
COc1cccc(Cn2cc(N)cn2)c1	-4.8	2.8	-0.3%	1.6	0.1	32.3*
O=C(CSc1ncnc2c1cnn2-c1ccccc1)NC1CCCC1	-90.7*	-4.0	-0.1%	9.4	0.0	-21.8
COc1ccc(C)cc1NC(=O)C(=O)N/N=C(\C)CC(=O)Nc1cccnc1	-3.3	-4.3	-3.4%	0.2	-0.2	-4.0
CC(=O)N/N=C/c1cc(C(C)(C)C)cc(/C=N/NC(C)=O)c1O	-9.5	8.0	-7.7%	35.9*	21.9	5.5
COc1ccc(S(=O)(=O)N2CCC(N3CCCCC3)CC2)cc1	-0.6	3.3	-2.9%	1.9	-0.2	-0.4
Cn1c(Sc2ccc(Br)cc2)c(C=O)c2ccccc21	-63.3*	-7.7	-4.6%	4.5	-0.3	16.7
O=C(/C=C/c1ccccc1[N+](=O)[O-])N1CCN(c2ccccc2F)CC1	-67.9*	-13.2	0.5%	0.6	-0.5	-0.3
CCOC(=O)C1CCN(C(=O)C2CCN(S(=O)(=O)N3CCC4(CC3)OCCO4)CC2)CC1	9.1	-0.5	-0.7%	0.1	0.0	0.3
C[C@@H](NC(=O)c1ncn2c1c(=O)[nH]c1ccc(Br)cc12)c1ccccc1	·	·	-2.6%	·	·	·
Nc1c(C(=O)Nn2cnnc2)cc([N+](=O)[O-])cc1[N+](=O)[O-]	4.8	1.0	·	3.3	0.0	26.6
CCCCCC[N+](C)(C)CC/C=C1/c2ccccc2Sc2ccc(Cl)cc21	-38.3*	-3.2	-12.1%	0.1	-1.0	5.2
Cc1ccc(N(C)S(=O)(=O)c2cccc(C(=O)NC3=NCCS3)c2)cc1	·	-2.0	-4.5%	-0.2	0.1	-5.0
Cc1ccc(CCNc2nc3c(S(=O)(=O)c4ccc(C)cc4)nnn3c3ccsc23)cc1	-3.6	-6.2	-3.3%	0.3	1.0	42.0*
